Test results taken from PubChem BioAssay (Tox21).
Records with an inconclusive call do not appear. Entries that show only a call come without a potency. Activity calls are given as the source filed them. Calls come from the whole dose curve; as a rule, active = well fitted inhibition curve with a large enough effect in the repeat runs; inconclusive = weak or mixed curves; inactive = no such curve, though single readings can be large or run the other way.

target: Cytochrome P450 2D6 (Homo sapiens) (UniProt P10635); test: Cytochrome P450 Family 2 Subfamily D Member 6 (CYP2D6) small molecule antagonists: luciferase reporter qHTS assay (AID 1671196); conditions: P450-Glo CYP2D6 enzyme assay, luciferin luminescence, 1 h; series mostly up to 115 µM; note: nearly all actives have a fitted effect of over 50% in size
Sequence (P10635 whole entry, looked up): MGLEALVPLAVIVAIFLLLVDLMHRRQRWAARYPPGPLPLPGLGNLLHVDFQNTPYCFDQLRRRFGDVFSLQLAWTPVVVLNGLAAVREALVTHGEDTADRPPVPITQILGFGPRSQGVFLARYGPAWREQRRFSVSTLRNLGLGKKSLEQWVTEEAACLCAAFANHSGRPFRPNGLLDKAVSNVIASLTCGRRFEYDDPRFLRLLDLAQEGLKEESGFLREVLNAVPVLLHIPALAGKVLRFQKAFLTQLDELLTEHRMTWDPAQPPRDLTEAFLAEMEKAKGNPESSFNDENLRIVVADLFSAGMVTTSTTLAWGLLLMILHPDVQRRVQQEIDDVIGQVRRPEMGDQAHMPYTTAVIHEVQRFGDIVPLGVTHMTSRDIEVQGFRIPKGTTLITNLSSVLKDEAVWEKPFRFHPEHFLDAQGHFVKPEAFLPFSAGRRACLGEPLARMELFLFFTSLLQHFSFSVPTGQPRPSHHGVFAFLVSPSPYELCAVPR
Excerpt: U.S. Tox21 Program National Center for Advancing Translational Sciences [NCATS] U.S. Environmental Protection Agency [EPA] National Institutes of Environmental Health Sciences [NIEHS] National Toxicology Program [NTP] U.S. Food and Drug Administration [FDA] Tox21 Assay Overview: Cytochrome P450 (CYP) enzymes are membrane-bound hemeproteins that play a key role in metabolism of drugs and xenobiotics. Evaluation of the effect of chemicals on CYP isozymes is useful to minimize the adverse drug reactions and toxicities in drug development process. Tox21 chemicals were tested for their effect on CYP enzyme activities by using P450-Glo (TM) screening systems (Promega Corporation, Madison, WI). These systems provide a luminescent method containing proluciferin substrates and are converted to luciferin products by CYP isozymes. The luciferin products formed are detected with a luciferin detection reagent, and the amount of light produced is proportional to CYP activity. P450-Glo (TM) CYP2D6 screening system (Catalog. No. V9890) was used to detect the compounds that interfere in CYP2D6 activity.
Tox21 Assay Protocol Summary: Two ul of enzyme-substrate mix was dispensed into medium binding white/solid 1536-well plates (Greiner Bio-One North America Inc., Monroe, NC) using a BioRaptr Flying Reagent Dispenser (FRD, Beckman Coulter, Brea, CA). […] The assay plates were incubated at room temperature for 10 min. Then 2 ul of NADPH regeneration solution was added to each well of the assay plates using an FRD and incubated at room temperature for 1 h. The reaction was stopped by adding 4 ul of detection reagent using an FRD and after 20 min incubation at room temperature the luminescence signal was measured using a ViewLux plate reader (Perkin Elmer, Shelton, CT). Data were expressed as relative luminescence units.
Potency is the fitted concentration of half-maximal effect.

Row | Compound | Potency
1 | CC(C)CC(C)(C)C | 36.9 µM (active)
2 | CCC(=O)O[C@]1(C(=O)COC)[C@@H](C)C[C@H]2[C@@H]3CCC4=CC(=O)C=C[C@]4(C)C3(F)[C@@H](O)C[C@@]21C (stereo not given in full) | 15.5 µM (active)
3 | CC(CCl)OC(C)CCl (stereo not given) | inactive
4 | O=c1c2ccccc2oc2ccccc12 | inactive
5 | Nc1ccc(F)cc1F | inactive
6 | O=C(O)c1ccc(O)c(O)c1 | inactive
7 | C[C@H]1C[C@H]2[C@@H]3CCC4=CC(=O)C=C[C@]4(C)[C@@]3(F)[C@@H](O)C[C@]2(C)[C@@]1(O)C(=O)COP(=O)(O)O | inactive
8 | C=C(C)C(=O)OCCCCCCCCCCOC(=O)C(=C)C | 35.6 µM (active)
9 | CC(C)Cc1nccs1 | 12.9 µM (active)
10 | NC(=O)c1ccccc1 | inactive
11 | CCCc1nc(C)c2c(=O)[nH]c(-c3cc(S(=O)(=O)N4CCN(CC)CC4)ccc3OCC)nn12 | inactive
12 | CCCCCCCCCCCCSCCOCCO | inactive
13 | COc1ccc(/C=C/c2cc(OC)cc(=O)o2)cc1 | inactive
14 | O=c1[nH][nH]c2ccccc12 | inactive
15 | C=CC(=O)NC(C)(C)C | inactive
16 | CC(C)(C)c1ccc(CCC=O)cc1 | inactive
17 | NCCOCCOCCN | 25.2 µM (active)
18 | O=C(O)c1ccccc1-n1cc(C(=O)O)c(=O)c2cc(Nc3c(F)cc(F)cc3Cl)c(Cl)cc21 | inactive
19 | C[C@]12CCC(=O)C=C1[C@@H]1C[C@@H]1[C@H]1[C@@H]3[C@@H]4C[C@@H]4[C@@]4(CCC(=O)O4)[C@@]3(C)CC[C@@H]12 | inactive
20 | C1CCN(CN2CCCCC2)CC1 | 7.1 µM (active)

Row | Compound | Potency
21 | FC1(F)C(F)(F)C(F)(F)C2(F)C(F)(C1(F)F)C(F)(F)C(F)(F)C1(F)C(F)(F)C(F)(F)C(F)(F)C(F)(F)C12F (stereo not given) | inactive
22 | CC(=O)CC/C=C(\C)CC/C=C(\C)CC/C=C(\C)CCC=C(C)C | inactive
23 | CC(=O)Oc1cccc2c1C(=O)c1c(OC(C)=O)cc(C(=O)O)cc1C2=O | inactive
24 | CO[C@@H]1[C@@H](O[C@@H]2O[C@H](C)[C@@H](O[C@H]3C[C@@](C)(O)[C@@H](O)[C@H](C)O3)[C@H](N(C)C)[C@H]2O)[C@@H](CC=O)C[C@@H](C)[C@@H](O[C@@H]2CC[C@H](N(C)C)[C@@H](C)O2)/C=C/C=C/C[C@@H](C)OC(=O)C[C@H]1OC(C)=O | inactive
25 | O=C1C=CCCC1 | inactive
26 | CCCCCCCCCCCCCCCCC(=O)O | inactive
27 | Cc1cccc(C)c1NC(=O)CN1CCCC1 | 15.5 µM (active)
28 | Cc1ccc(NC(=O)c2ccc(CN3CCN(C)CC3)cc2)cc1Nc1nccc(-c2cccnc2)n1 | inactive
29 | CC(C)C/C=C(\C=O)c1ccccc1 | inactive
30 | CC(=O)S[C@H](C(=O)N[C@H]1Cc2ccccc2[C@H]2CCC[C@@H](C(=O)O)N2C1=O)C(C)C | inactive
31 | Cc1nc(C)c(C)nc1C | inactive
32 | COc1ccc(/C=C/S(=O)(=O)NC(=O)c2ccc(C)cc2Cl)cc1 | inactive
33 | CS(C)=O | inactive
34 | O=C(O)CNc1ccccc1 | inactive
35 | CC(C(=O)O)c1ccc2c(c1)Cc1cccnc1O2 (stereo not given) | inactive
36 | Cc1ccc(S(=O)(=O)NC(=O)NC2CCCC2)cc1 | inactive
37 | N#Cc1ccc(CC(=O)c2cccc(C(F)(F)F)c2)cc1 | 63.3 µM (active)
38 | COC(=O)C(C)(C)C | inactive
39 | CNc1ccccc1 | inactive
40 | Cc1ccc(Cl)c(OCC(O)CNC(C)(C)C)c1 (stereo not given) | 1.1 µM (active)
